Compound activity (PubChem)
ALDH1A1 block – ALDH1A1 (human) enzyme inhibition; P00352; Purified ALDH1A1, NADH fluorescence, propionaldehyde substrate; Potency, µM (top dose mostly 75.3 µM), most hits filed as inhibitors; 220,000 compounds, 7.3% hits; AID 1030; active = well fitted inhibition curve with a large enough effect, not every such curve was filed as active; inconclusive = small, poorly fitted or top-dose-only effect, or another doubt; inactive = no such curve, though single readings can be large or run the other way
Target sequence (P00352 whole entry, looked up): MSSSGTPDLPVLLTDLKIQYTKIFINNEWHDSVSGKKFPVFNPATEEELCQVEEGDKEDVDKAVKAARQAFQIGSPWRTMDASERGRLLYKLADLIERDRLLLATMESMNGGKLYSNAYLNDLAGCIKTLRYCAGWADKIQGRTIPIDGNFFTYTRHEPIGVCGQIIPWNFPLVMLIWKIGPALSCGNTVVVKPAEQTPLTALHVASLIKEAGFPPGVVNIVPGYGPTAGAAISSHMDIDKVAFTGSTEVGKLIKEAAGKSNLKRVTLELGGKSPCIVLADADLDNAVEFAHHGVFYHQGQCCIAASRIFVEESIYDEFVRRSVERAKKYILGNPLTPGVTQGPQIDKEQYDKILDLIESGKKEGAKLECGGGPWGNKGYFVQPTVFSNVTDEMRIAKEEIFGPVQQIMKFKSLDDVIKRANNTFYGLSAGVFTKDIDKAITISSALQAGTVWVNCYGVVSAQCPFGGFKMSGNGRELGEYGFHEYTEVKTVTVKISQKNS
HttQ103 aggreg – mutant huntingtin aggregation inhibition; PC12 HttQ103-GFP aggregates, Acumen cytometry, 40 h; Potency, µM (top dose mostly 46.1 µM), most hits filed as inhibitors; 220,000 compounds, 1.1% hits; AID 1688; also: nearly all actives have a fitted effect of over 60% in size
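Aggregate formation scored by laser-scanning cytometer (488 excitation, 500–530 emission) in lysed PC12 cells expressing Q103-GFP after 100 nM tebufenozide induction; library tested in dose series, with ATPLite reagent added in the multiplex.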
IMPase Li cell – membrane-permeable IMPase blocker, potentiated with lithium | 210,000 compounds, 0.35% hits | Potency, µM (series often up to 59.4 µM), actives largely listed as inhibitors | CHO-M1 cells, IP1 TR-FRET (IP-One), carbachol + lithium;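 also: IP1 builds up when IMPase is blocked and the TR-FRET signal falls; nearly all actives have a fitted effect of over 50% in size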
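Readout is a homogeneous TR-FRET IP1 immunoassay (Ex 320, Em 665 and 620), where raised cytosolic IP1 lowers signal. Cells were CHO-M1 treated 30 min at 37C with test compounds plus a little lithium; AC50 values came from Hill-equation fitting.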
IMPase inh – membrane-permeable compound that blocks inositol monophosphatase; P97697; CHO-M1 cells, IP1 accumulation, HTRF TR-FRET ratio; inhibition (IP1 accumulation), % at 46.1 µM; 120,000 tested, under 10 active; AID 901; active = well fitted curve in the direction sought with a large enough effect in the signal ratio, not every such curve was filed as active; inconclusive = small, poorly fitted or top-dose-only effect, or a change in a side signal; inactive = no such curve, though single readings can be large or run the other way; the % refers to the signal ratio;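 also: cells stimulated with carbachol in lithium chloride buffer; higher means more IMPase inhibition seen as more IP1 and lower FRET ratio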
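Seeded CHO-M1 cells were dosed with compound at up to 46 uM, stimulated with carbachol for 30 min, then lysed in IP-One detection reagents. Higher IP1 lowers the TR-FRET signal.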
HTT cytoprotect – protects HTT-Q103 PC12 cells, measured by ATP | PC12 HTT-Q103 induced, cytoprotection, ATP luminescence, 40 h | Potency, µM (top dose mostly 56.4 µM), most hits filed as activators | 230,000 compounds, 0.14% hits | AID 1471; also: nearly all actives have a fitted effect of over 45% in size
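Compounds were screened for protection of PC12 cells against cell death after tebufenozide induction (100 nM final) of mutant Huntingtin exon 1 (Q103) fused to GFP.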
HPGD block – blocks human HPGD enzyme activity. P15428. purified HPGD, NADH fluorescence kinetic, PGE2 substrate. Potency, µM, actives largely listed as inhibitors. 150,000 compounds, 4.3% hits; active = well fitted inhibition curve with a large enough effect, not every such curve was filed as active; inconclusive = small, poorly fitted or top-dose-only effect, or another doubt; inactive = no such curve, though single readings can be large or run the other way
Target sequence (P15428 whole entry, looked up): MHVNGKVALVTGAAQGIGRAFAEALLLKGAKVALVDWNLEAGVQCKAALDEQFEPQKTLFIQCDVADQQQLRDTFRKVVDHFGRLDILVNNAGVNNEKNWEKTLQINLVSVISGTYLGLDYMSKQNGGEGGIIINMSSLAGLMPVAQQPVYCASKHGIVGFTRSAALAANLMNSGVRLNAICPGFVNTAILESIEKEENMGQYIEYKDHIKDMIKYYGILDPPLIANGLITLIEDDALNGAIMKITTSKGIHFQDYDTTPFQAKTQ
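NADH formation kinetics: reaction with 30 uM PGE2 and 1 mM NAD+ (final), 20 nM enzyme, Tris-HCl pH 8 with Tween 20, after 15 min compound preincubation at room temperature. Fluorescence change, last versus first of five reads.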
A number is an active result; [ ] = remark or other dose. Shown are actives, neighbours in structure and some others; about 9.4% of the full set was active somewhere. Unless noted, calls follow the shape of the dose curve; as a rule, active = well fitted curve in the direction sought with a large enough effect; inconclusive = small, poorly fitted or top-dose-only effect, or another doubt; inactive = no such curve, though single readings can be large; an effect the other way counts as inactive or inconclusive.

Results for Cc1ccc(NC(=O)CN2C(=O)N/C(=C/c3ccco3)C2=O)cc1 ?
ALDH1A1 block: 25.1µM; HttQ103 aggreg: inactive; IMPase Li cell: inactive; IMPase inh: inactive; HTT cytoprotect: inactive; HPGD block: inactive

Results for COc1cc(/C=C2\C(=O)ON=C2c2ccccc2)cc(OC)c1OC ?
ALDH1A1 block: inconclusive; HttQ103 aggreg: inactive; IMPase Li cell: inactive; IMPase inh: inactive; HTT cytoprotect: inactive; HPGD block: 14µM

What do the screens show for `CCCCOc1ccc(/C(O)=C2/C(=O)C(=O)N(Cc3cccnc3)C2c2ccncc2)c(C)c1` (centres undefined)?
ALDH1A1 block: inconclusive; HttQ103 aggreg: inactive; IMPase Li cell: 10µM; HPGD block: inactive

Results for CCSC1(SCC)N=C(N)C2(C#N)C(c3ccc(OC)c(OC)c3OC)C12C#N (centres undefined) ?
ALDH1A1 block: inconclusive; HttQ103 aggreg: inconclusive; IMPase Li cell: inactive; IMPase inh: inactive; HTT cytoprotect: inactive[10 µM]; HPGD block: 8.9µM

Results for CCOC(=O)c1ncc2[nH]c3cccc(OC(C)C)c3c2c1C ?
ALDH1A1 block: inactive; IMPase Li cell: inactive; HTT cytoprotect: inactive; HPGD block: inactive

What do the screens show for `O=C(NCC1CCCO1)c1nc2c(nnn2Cc2ccc(F)cc2)c(=O)[nH]1` (centres undefined)?
ALDH1A1 block: inactive; HttQ103 aggreg: inactive; IMPase Li cell: inactive; IMPase inh: inactive; HTT cytoprotect: inactive; HPGD block: 14.1µM

Results for N#CC(c1ccccc1)c1ccc(C(=O)c2ccc(F)cc2)cc1 (centres undefined) ?
ALDH1A1 block: 20µM; HttQ103 aggreg: inconclusive; IMPase Li cell: inactive; IMPase inh: inactive; HTT cytoprotect: inactive; HPGD block: inconclusive

What do the screens show for `CC(C)Nc1nnc(SCC(=O)NCc2ccc3c(c2)OCO3)s1`?
ALDH1A1 block: 18µM; HttQ103 aggreg: inactive; IMPase Li cell: inactive; HTT cytoprotect: inactive

Results for Cc1onc(-c2c(F)cccc2Cl)c1C(=O)N1CCN(c2ncccn2)CC1 ?
ALDH1A1 block: inactive; HttQ103 aggreg: inactive[9.22 µM]; IMPase Li cell: inactive; HTT cytoprotect: inactive[10 µM]

How did c1ccc(C(c2nnnn2C2CCCC2)N2CCN(c3nc4ccccc4s3)CC2)cc1 (centres undefined) do in these assays?
ALDH1A1 block: 14.1µM; HttQ103 aggreg: inactive; IMPase Li cell: inactive; IMPase inh: inactive; HTT cytoprotect: inactive[10 µM]; HPGD block: inactive

What do the screens show for `Cc1cc2cc(CCNC(=O)C3c4ccccc4Oc4ccccc43)c(=O)[nH]c2cc1C`?
ALDH1A1 block: inactive; HttQ103 aggreg: inactive; IMPase Li cell: inactive; HPGD block: inactive

What do the screens show for `O=C(C=C1SCCS1)/C=C/c1ccco1`?
ALDH1A1 block: inactive; HttQ103 aggreg: inactive; IMPase Li cell: inactive; IMPase inh: inactive; HTT cytoprotect: inactive; HPGD block: inactive

Results for CCOC(=O)C12CC1/C(=N/O)c1ccccc1O2 (centres undefined) ?
ALDH1A1 block: inactive; IMPase Li cell: inactive; HPGD block: inactive

How did O=c1cc(CN2CCN(c3ccccc3O)CC2)nc2sccn12 do in these assays?
ALDH1A1 block: 25.1µM; HttQ103 aggreg: inactive[9.22 µM]; IMPase Li cell: inactive; IMPase inh: inactive; HTT cytoprotect: inactive; HPGD block: inconclusive

How did CC(C)C[C@@H](CC(=O)N[C@H](CC(=O)N[C@@H]1CCCC[C@H]1C(=O)N[C@H](CC(=O)N[C@@H](CCC(=O)O)CC(=O)O)Cc1c[nH]c2ccccc12)C(C)C)NC(=O)[C@@H]1CNCC[C@H]1N do in these assays?
ALDH1A1 block: inactive; IMPase Li cell: inactive; HTT cytoprotect: inactive[1.9 µM]; HPGD block: inactive

Results for Cc1ccc(OCc2nc(C#N)c(NCCc3ccccc3)o2)cc1 ?
IMPase inh: inactive

How did C=CCn1c(SC(C)C#N)nc2sc(CC)cc2c1=O (centres undefined) do in these assays?
ALDH1A1 block: 2µM; HttQ103 aggreg: inactive; IMPase Li cell: inactive; HTT cytoprotect: inactive

Results for Oc1oc(-c2ccco2)nc1C=Nc1ccccc1 ?
ALDH1A1 block: 22µM; HttQ103 aggreg: inactive; IMPase Li cell: inactive; IMPase inh: inactive; HTT cytoprotect: inactive[10 µM]; HPGD block: inactive

Results for O=C(O)c1cc(=O)c2c(Cl)cc(Cl)cc2[nH]1 ?
ALDH1A1 block: inactive; IMPase Li cell: inconclusive; IMPase inh: inconclusive; HTT cytoprotect: inactive; HPGD block: 28.2µM

What do the screens show for `COc1ccc(C2C=C(c3ccc(Br)s3)Nc3ncnn32)cc1OC` (centres undefined)?
ALDH1A1 block: inconclusive; HttQ103 aggreg: 11.2µM; IMPase Li cell: inactive; IMPase inh: inactive; HTT cytoprotect: inactive[10 µM]; HPGD block: inactive

What do the screens show for `O=C(O)C(C(=O)/C=C/c1ccco1)=C1SCCS1`?
ALDH1A1 block: 12.6µM; HttQ103 aggreg: inconclusive; IMPase Li cell: inactive; IMPase inh: inactive; HTT cytoprotect: inactive; HPGD block: inactive

Results for CCOc1ccc2nc(SCC(=O)N3CCCc4ccccc43)sc2c1 ?
ALDH1A1 block: inactive; HttQ103 aggreg: inactive; IMPase Li cell: inactive; IMPase inh: inactive; HTT cytoprotect: inactive; HPGD block: inactive

Results for NS(=O)(=O)c1ccc(NC(=O)/C=C/c2ccco2)cc1 ?
ALDH1A1 block: 23.8µM; HttQ103 aggreg: inactive; IMPase Li cell: inactive

What do the screens show for `O=C(O)c1ccc(NC2=C(N3CCOCC3)C(=O)c3ccccc3C2=O)cc1`?
ALDH1A1 block: 19µM; HttQ103 aggreg: inactive; IMPase Li cell: inactive; HTT cytoprotect: inactive[10 µM]; HPGD block: inactive

What do the screens show for `COCCN(C(=O)Cc1cccs1)C(C(=O)NCc1ccc(OC)cc1)c1ccc(OC)cc1` (centres undefined)?
ALDH1A1 block: 2.24µM; HttQ103 aggreg: inactive; IMPase Li cell: inactive; IMPase inh: inactive[1.84 µM]; HTT cytoprotect: inactive[10 µM]; HPGD block: inactive

Results for O=S(=O)(Nc1nc2ccccc2nc1N1CCc2ccccc2C1)c1ccc(Br)cc1 ?
ALDH1A1 block: inconclusive; HttQ103 aggreg: 7.1µM; IMPase Li cell: inactive; HTT cytoprotect: inactive[10 µM]; HPGD block: inactive

What do the screens show for `O=C1CC(N2CCCN(C3CC(=O)N(c4ccc(F)cc4)C3=O)CC2)C(=O)N1c1ccc(F)cc1` (centres undefined)?
ALDH1A1 block: 13µM; HttQ103 aggreg: inconclusive; IMPase Li cell: inactive; IMPase inh: inactive; HTT cytoprotect: inactive[0.074 µM]; HPGD block: inactive

How did COc1ccc(CNC(=O)C(c2ccco2)N(C(=O)Cc2cccs2)c2cccnc2)cc1 (centres undefined) do in these assays?
ALDH1A1 block: inactive; HttQ103 aggreg: inactive[9.22 µM]; IMPase Li cell: inactive; HTT cytoprotect: inactive[10 µM]

How did CCN1C(=O)CC(N2CCC(Nc3ccc(OC)cc3)CC2)C1=O (centres undefined) do in these assays?
ALDH1A1 block: inconclusive; HttQ103 aggreg: inactive; IMPase Li cell: inactive; IMPase inh: inactive; HTT cytoprotect: inactive; HPGD block: inactive

How did O=C1ON=C(c2ccccc2)/C1=C/c1ccco1 do in these assays?
ALDH1A1 block: inconclusive; HttQ103 aggreg: inactive; IMPase Li cell: inactive

What do the screens show for `Cc1cccc(C(=O)NC2CC3CCCC(C2)N3C(=O)NC2CCCCC2)c1` (centres undefined)?
ALDH1A1 block: inactive; HttQ103 aggreg: inactive; IMPase Li cell: inactive; IMPase inh: inactive; HTT cytoprotect: inactive[10 µM]; HPGD block: inactive
